The values that follow come from PubChem BioAssay.

For experiment [1], the system named is PRMT1 (protein arginine N-methyltransferase 1). The experiment is described as follows: PRMT1 binders on small-molecule microarrays, primary screen, biochemical, small-molecule microarray, 635 nm fluorescence (AID 1088).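 Note: binding of Prmt1 protein to compounds spotted on small-molecule microarray slides.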 Conditions: small-molecule microarray binding, higher = more signal.
The nature of experiment [2]: yeast growth modulation, basal conditions, primary screen, YJM789 clinical isolate, OD600, 24 h (AID 1089).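 Note: growth of clinical yeast isolate S. cerevisiae YJM 789 seeded 1000 cells per well; test concentration not given here.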 As to conditions: S. cerevisiae YJM789 growth, higher = more signal, called active from +8 up or from −8 down.
Experiment [3] in a line: fission yeast growth modulation, primary screen, strain 972, OD600, 24 h, no modulator (AID 1090).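 Note: basal condition with compound alone and no growth modifier present; test concentration not given here.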 Conditions: S. pombe 972 growth, higher = more signal, called active from +8 up or from −8 down.
Experiment [4] in a line: S. cerevisiae growth modulation with rapamycin, primary screen, strain BY4716, OD600, 96 h (AID 1091). Note: test concentration not given here. Conditions: higher = more signal, called active from +8 up or from −8 down.
Experiment [5] addresses Torsin-1A-interacting protein 2 (Homo sapiens) (UniProt Q8NFQ8). The experiment can be described thus: LULL1 binders on small-molecule microarray, primary screen, cell lysate, human LULL1 lysate, 635/667 nm fluorescence (AID 1092).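 Note: probe is lysate of COS7 cells overexpressing human LULL1; score merges per-feature 667 nm fluorescence with signal-to-noise.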 Conditions: hLULL1 lysate binding, 635 nm fluorescence, higher = more signal.
Experiment [6] can be described thus: E. coli growth modulation, two-sided OD650, primary screen, E. coli filamentation project, strain DRC41, 24 h (AID 1093).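 Note: MC1000 strain lacking acrAB efflux and sulA so SOS filamentation is blocked; test concentration not given here.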 Conditions: OD650, 24 h, higher = more signal, called active from +8 up or from −8 down.
A short description of experiment [7]: small-molecule microarray binders of probe aLefty2, primary screen, biochemical, biotinylated probe, 635/667 nm fluorescence (AID 1094).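 Note: score merges spot fluorescence near 667 nm with spot signal-to-noise ratio.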 Conditions: higher = more signal.
The test system of experiment [8] is Noggin (protein binding on small-molecule microarray). The experiment is described as follows: Noggin binders on small-molecule microarray, primary screen, biochemical, 635/667 nm fluorescence (AID 1095).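 Note: score merges 667 nm feature fluorescence with signal to noise over triplicate slides.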 As to conditions: 635 nm fluorescence, higher = more signal.
Experiment [9] has as its target Neurogenic locus notch homolog protein 3 (Homo sapiens) (UniProt Q9UM47). The experiment can be described thus: NOTCH3 binders on small-molecule microarray, primary screen, biochemical, 635/667 nm fluorescence (AID 1096). As to conditions: NOTCH3 binding, 635 nm fluorescence, higher = more signal.
The nature of experiment [10]: small-molecule microarray binders of probe aEGFR, primary screen, biochemical, biotinylated probe, 635/667 nm fluorescence (AID 1097).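 Note: probe is a biotinylated anti-EGFR antibody binding compounds printed on slides; score combines fluorescence near 667 nm and signal to noise of each spot.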 As to conditions: higher = more signal.
In experiment [11] the test system is Plasmodium falciparum Sir2 (PF13_0152, Sir2A). The experiment can be described thus: pfSir2 binders on small-molecule microarrays, primary screen, biochemical, small-molecule microarray, 635 nm fluorescence (AID 1098).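 Note: score merges spot fluorescence intensity with its signal-to-noise ratio.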 As to conditions: small-molecule microarray binding, fluorescence 635 nm; higher = more signal.
A short description of experiment [12]: small-molecule microarray binders of probe aDKK1, primary screen, biochemical, biotinylated probe, 635/667 nm fluorescence (AID 1099).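 Note: score merges 667nm spot fluorescence with signal to noise across triplicate slides; reference of the scale not given here.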 Conditions: higher = more signal.
Experiment [13] in a line: small-molecule microarray binders of probe aCHRDL2, primary screen, biochemical, biotinylated probe, 635/667 nm fluorescence (AID 1100). Conditions: higher = more signal.
Experiment [14] in a line: splicing luciferase reporter signal modulators, primary screen, spliceosome inhibition project, cell-based, HEK293, splice +/- reporter (AID 1101).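 Note: HEK293 cells carrying a splicing-competent luciferase reporter gene; test concentration not given here.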 As to conditions: luminescence, 24 h, higher = more signal, called active from +8 up or from −8 down. In general terms: A reporter such as luciferase makes a cellular process visible.
Experiment [15] concerns the target Fibroblast growth factor 10 (Homo sapiens) (UniProt O15520). The experiment is described as follows: FGF10 binders on small-molecule microarrays, primary screen, biochemical, small-molecule microarray, 635 nm fluorescence (AID 1102). As to conditions: FGF10 binding, fluorescence 635 nm, higher = more signal.
The subject of experiment [16] is glycogen synthase kinase-3 (GSK3A per assay name; protocol says GSK3B). The experiment can be described thus: GSK3 binders on small-molecule microarrays, primary screen, biochemical, small-molecule microarray, 635 nm fluorescence, GSK3A (AID 1103). Note: the record names both GSK3A and GSK3B. As to conditions: small-molecule microarray binding, fluorescence 635 nm; higher = more signal.
Experiment [17] deals with Epidermal growth factor receptor (Homo sapiens) (UniProt P00533). The experiment is described as follows: EGFR binders on small-molecule microarrays, primary screen, biochemical, small-molecule microarray, 635 nm fluorescence (AID 1104).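 Note: score merges 667 nm emission intensity with spot signal to noise over triplicate slides.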 As to conditions: EGFR binding, higher = more signal.
Epidermal growth factor receptor (Homo sapiens), sequence (P00533 whole entry, looked up): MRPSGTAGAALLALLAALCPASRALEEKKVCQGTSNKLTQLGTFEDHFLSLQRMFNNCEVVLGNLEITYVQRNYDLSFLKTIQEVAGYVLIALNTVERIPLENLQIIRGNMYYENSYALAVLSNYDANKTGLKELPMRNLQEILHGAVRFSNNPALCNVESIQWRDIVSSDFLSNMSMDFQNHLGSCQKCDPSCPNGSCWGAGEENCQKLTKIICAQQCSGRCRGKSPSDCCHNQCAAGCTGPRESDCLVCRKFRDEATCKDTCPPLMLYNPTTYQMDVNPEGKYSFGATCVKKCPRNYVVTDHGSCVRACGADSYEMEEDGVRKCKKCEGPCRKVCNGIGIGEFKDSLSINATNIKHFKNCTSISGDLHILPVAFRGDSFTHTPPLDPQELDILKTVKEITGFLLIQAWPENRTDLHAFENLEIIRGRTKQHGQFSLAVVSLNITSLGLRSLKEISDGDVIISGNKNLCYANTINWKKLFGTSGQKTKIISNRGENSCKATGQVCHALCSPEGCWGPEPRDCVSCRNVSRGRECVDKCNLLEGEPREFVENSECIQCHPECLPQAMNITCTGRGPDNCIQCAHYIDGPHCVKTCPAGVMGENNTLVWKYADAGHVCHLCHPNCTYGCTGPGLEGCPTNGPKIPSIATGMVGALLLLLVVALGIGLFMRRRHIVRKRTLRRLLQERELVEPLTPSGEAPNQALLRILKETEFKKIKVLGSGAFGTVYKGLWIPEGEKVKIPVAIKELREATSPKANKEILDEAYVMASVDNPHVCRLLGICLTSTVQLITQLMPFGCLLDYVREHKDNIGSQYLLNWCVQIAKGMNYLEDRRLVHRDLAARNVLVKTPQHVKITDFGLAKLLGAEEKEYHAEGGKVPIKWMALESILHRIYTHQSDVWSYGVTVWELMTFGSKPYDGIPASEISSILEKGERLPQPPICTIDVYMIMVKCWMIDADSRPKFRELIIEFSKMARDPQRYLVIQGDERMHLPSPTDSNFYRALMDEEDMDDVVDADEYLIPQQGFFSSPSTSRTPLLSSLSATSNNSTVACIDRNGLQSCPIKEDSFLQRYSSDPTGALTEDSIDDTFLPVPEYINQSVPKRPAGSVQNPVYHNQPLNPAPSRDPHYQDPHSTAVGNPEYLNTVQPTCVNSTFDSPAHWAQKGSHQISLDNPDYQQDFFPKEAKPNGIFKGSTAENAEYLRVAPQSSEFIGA
Experiment [18] has as its target Follistatin-related protein 3 (Homo sapiens) (UniProt O95633). The experiment can be described thus: FSTL3 binders on small-molecule microarrays, primary screen, biochemical, small-molecule microarray, 635 nm fluorescence (AID 1105).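 Note: score merges emission near 667 nm and signal to noise per printed spot across three slides.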 Conditions: FSTL3 binding, higher = more signal.
Experiment [19] deals with Dickkopf-related protein 1 (Homo sapiens) (UniProt O94907). The experiment is described as follows: DKK1 binders on small-molecule microarrays, primary screen, biochemical, small-molecule microarray, 635 nm fluorescence scan (AID 1106).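 Note: score merges emission near 667 nm with signal to noise over three replicate slides.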 As to conditions: DKK1 binding, higher = more signal.
Dickkopf-related protein 1 (Homo sapiens), sequence (O94907 whole entry, looked up): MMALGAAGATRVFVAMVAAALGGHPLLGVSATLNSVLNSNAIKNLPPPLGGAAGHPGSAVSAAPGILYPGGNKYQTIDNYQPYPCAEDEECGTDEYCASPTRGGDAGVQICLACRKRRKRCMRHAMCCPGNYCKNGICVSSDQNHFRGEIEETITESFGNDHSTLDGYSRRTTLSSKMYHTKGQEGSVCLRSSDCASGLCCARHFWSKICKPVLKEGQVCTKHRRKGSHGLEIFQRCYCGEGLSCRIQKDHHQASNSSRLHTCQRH
Experiment [20] relates to Inhibin beta A chain (activin A). The experiment can be described thus: INHBA (activin A) binders on microarrays, primary screen, biochemical, small-molecule microarray, 635 nm fluorescence scan (AID 1107).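 Note: mouse activin A protein probed at 4.33 µg/mL on printed slides; score merges bound-protein fluorescence near 667 nm with spot signal-to-noise.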 Conditions: small-molecule microarray binding, higher = more signal.

The structures appear in SMILES notation. Calls of active or inactive are those of the source.

Follistatin-related protein 3 (Homo sapiens), sequence (O95633 whole entry, looked up): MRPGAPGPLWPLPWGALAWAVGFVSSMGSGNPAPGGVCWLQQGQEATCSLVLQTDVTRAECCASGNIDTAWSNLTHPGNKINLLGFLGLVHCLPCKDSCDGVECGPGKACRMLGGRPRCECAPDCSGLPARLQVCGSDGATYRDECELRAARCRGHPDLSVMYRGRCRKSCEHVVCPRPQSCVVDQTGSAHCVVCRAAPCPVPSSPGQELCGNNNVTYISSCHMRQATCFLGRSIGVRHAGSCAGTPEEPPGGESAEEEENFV
Neurogenic locus notch homolog protein 3 (Homo sapiens), sequence (Q9UM47 whole entry, looked up): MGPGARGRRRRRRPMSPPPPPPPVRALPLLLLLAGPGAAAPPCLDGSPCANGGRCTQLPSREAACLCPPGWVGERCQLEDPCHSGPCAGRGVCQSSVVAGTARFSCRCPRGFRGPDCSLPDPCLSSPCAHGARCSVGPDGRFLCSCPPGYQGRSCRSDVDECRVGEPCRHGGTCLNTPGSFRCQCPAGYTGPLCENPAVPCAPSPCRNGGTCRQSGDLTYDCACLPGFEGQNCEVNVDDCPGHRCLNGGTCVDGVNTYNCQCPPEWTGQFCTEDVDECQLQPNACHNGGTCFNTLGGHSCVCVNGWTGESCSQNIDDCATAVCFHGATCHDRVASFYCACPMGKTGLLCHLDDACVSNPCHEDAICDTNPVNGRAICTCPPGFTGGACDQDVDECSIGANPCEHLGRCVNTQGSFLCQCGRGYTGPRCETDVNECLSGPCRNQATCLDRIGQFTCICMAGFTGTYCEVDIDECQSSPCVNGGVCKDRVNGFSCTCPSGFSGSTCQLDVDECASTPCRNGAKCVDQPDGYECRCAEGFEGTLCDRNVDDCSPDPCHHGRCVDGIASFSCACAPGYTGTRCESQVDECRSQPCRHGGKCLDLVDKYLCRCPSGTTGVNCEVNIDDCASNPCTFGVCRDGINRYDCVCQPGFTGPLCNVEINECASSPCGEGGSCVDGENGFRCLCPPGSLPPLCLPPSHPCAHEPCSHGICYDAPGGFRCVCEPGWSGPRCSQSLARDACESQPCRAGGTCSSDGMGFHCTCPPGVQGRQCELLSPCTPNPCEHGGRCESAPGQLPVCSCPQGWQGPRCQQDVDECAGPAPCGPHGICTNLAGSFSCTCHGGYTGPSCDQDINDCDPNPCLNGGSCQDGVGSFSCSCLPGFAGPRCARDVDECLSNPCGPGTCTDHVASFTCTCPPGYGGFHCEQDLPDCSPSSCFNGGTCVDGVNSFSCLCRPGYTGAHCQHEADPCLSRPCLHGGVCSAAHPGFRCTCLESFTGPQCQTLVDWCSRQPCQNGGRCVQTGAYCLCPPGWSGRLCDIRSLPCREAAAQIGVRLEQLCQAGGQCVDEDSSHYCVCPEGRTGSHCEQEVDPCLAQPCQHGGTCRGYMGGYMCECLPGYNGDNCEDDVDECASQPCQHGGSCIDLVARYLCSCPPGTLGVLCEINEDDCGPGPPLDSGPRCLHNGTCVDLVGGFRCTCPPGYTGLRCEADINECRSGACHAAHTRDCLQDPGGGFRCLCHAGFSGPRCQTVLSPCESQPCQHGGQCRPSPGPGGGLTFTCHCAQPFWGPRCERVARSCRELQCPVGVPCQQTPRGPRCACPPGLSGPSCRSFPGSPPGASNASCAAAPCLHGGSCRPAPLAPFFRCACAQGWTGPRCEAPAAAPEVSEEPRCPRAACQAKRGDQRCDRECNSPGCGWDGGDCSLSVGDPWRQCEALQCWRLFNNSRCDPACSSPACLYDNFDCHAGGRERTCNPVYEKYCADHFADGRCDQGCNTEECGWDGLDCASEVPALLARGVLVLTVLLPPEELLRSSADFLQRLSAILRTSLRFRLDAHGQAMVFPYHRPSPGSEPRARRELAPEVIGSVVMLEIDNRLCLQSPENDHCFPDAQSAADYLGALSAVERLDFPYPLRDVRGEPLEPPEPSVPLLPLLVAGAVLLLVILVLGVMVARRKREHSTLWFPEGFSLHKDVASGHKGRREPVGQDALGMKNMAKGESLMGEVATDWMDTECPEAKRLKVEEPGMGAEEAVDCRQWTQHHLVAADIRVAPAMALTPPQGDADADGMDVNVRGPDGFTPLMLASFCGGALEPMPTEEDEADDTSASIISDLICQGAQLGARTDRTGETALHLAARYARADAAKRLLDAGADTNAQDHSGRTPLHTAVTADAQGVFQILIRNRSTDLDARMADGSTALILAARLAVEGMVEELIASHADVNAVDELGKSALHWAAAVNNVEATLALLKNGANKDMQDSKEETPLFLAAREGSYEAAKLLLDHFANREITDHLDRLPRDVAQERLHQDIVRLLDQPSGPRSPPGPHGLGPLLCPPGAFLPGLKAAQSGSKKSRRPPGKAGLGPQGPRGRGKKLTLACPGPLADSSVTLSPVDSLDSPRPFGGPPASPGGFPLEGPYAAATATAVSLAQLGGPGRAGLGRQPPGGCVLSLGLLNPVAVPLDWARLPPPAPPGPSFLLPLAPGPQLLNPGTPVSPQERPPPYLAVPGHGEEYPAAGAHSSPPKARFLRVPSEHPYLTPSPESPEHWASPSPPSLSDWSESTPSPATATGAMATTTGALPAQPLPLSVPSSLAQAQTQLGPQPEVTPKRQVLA
Fibroblast growth factor 10 (Homo sapiens), sequence (O15520 whole entry, looked up): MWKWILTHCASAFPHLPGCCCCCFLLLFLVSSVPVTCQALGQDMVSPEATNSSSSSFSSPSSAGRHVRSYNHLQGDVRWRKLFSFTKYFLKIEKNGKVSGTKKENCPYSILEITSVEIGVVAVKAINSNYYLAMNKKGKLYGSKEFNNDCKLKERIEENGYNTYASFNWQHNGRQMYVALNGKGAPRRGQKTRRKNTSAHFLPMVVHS
Torsin-1A-interacting protein 2 (Homo sapiens), sequence (Q8NFQ8 whole entry, looked up): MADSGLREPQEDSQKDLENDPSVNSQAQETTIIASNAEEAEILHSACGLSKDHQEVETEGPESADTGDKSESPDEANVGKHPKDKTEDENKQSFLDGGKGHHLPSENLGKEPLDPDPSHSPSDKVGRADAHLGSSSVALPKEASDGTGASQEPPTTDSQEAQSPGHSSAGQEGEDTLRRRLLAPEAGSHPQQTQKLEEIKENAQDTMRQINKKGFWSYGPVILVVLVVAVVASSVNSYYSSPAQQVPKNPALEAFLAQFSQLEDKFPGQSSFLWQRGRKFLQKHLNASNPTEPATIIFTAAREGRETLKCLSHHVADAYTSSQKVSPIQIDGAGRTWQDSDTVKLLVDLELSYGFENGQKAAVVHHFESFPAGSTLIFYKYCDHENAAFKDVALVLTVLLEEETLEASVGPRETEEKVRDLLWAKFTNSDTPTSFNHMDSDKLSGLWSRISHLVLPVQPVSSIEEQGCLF

As for `CCN1C(=O)[C@H]2[C@H]3[C@H](O)[C@H](O)CC(=NOCc4ccccc4)[C@@H]3CC[C@H]2C1=O`, the composite z-score is 0.54 in [1]; 0.558 in [5]; -0.0917 in [7]; 0.339 in [8]; 0.761 in [9]; -0.0568 in experiment [10]. In addition, the composite z-score in [11] is 0.119; in experiment [12], 0.214; in experiment [13] it was -0.585; in experiment [15], 0.302; in experiment [16], 0.478; in experiment [17], 0.33. Also, the composite z-score turned out to be 0.51 in experiment [18], 0.267 in [19] and 0.383 in [20]. The z-score is -2.27 (inactive) in experiment [2]; -0.784 (inactive) in [3]; -0.433 (inactive) in [4]; -0.558 (inactive) in experiment [6]; -1.02 (inactive) in experiment [14].
As to `CC(C)CN1CCc2nc(-c3ccccc3)c3c(c2CC1)CO[C@@H](C)C3`, the composite z-score in experiment [1] is -0.36; in [5], -0.39; in [7] it was 0.061; in [8] it was 0.364; in [9] it was 0.0668; in experiment [10], 0.0657. Also, the composite z-score in experiment [11] is -0.232; in [12], 0.256; in [13], -0.469; in [15], 0.515; in experiment [16], 0.123; in experiment [17], 0.471. Moreover, the composite z-score in experiment [18] was 0.202; in [19], 0.718; in experiment [20], 0.157. The z-score is 0.175 (inactive) in experiment [2]; -0.327 (inactive) in [3]; -0.378 (inactive) in experiment [4]; 0.102 (inactive) in experiment [6]; 0.00565 (inactive) in experiment [14].
For `CCOC(=O)[C@H](Cc1ccccc1)NC(=O)CCC1CC(OC(=O)NCCc2ccc(F)cc2)CC2(CCCC(COC(=O)NCC(c3ccccc3)c3ccccc3)O2)O1` (stereo not given in full), the composite z-score in experiment [1] was 1.57; in [5] it was 2.18; in [7], -0.199; in experiment [8], 0.538; in experiment [9], 1.14; in [10], -0.139. For the same compound, the composite z-score is 0.892 in experiment [11]; -0.273 in [12]; -0.368 in experiment [13]; 0.617 in [15]; 0.729 in [16]; 0.374 in [17]. Also, the composite z-score was 0.979 in experiment [18], 0.898 in experiment [19] and -0.235 in [20]. The z-score is 0.378 (inactive) in experiment [2]; 0.745 (inactive) in experiment [3]; -0.436 (inactive) in experiment [4]; 0.0565 (inactive) in experiment [6]; 0.378 (inactive) in experiment [14].
For `O=C1[C@H]2[C@H]3[C@H](O)[C@H](O)CC(=NOCc4ccccc4)[C@@H]3CC[C@H]2C(=O)N1Cc1ccccc1`, the composite z-score is 0.0044 in experiment [1]; 0.577 in [5]; -0.21 in experiment [7]; 0.656 in [8]; 0.797 in experiment [9]; -0.0828 in experiment [10]. For the same compound, the composite z-score in experiment [11] was -0.935; in experiment [12], -0.206; in [13], -0.571; in experiment [15], 0.43; in experiment [16], 0.75; in experiment [17], 0.453. Moreover, the composite z-score in experiment [18] is 0.58; in experiment [19], 0.544; in experiment [20], -0.359. The z-score in [2] is -0.132 (inactive); in [3], -0.176 (inactive); in experiment [4], -1.41 (inactive); in experiment [6] it was 0.263 (inactive); in experiment [14] it was -0.491 (inactive).
As to `COc1ccc(-c2nc3c(c4c2C[C@H](C)OC4)CN(CCC(C)C)CC3)cc1`, the composite z-score was 1.31 in experiment [1]; 1.5 in experiment [5]; -0.142 in experiment [7]; 0.501 in [8]; 0.982 in experiment [9]; 0.167 in [10]. Also, the composite z-score is 0.785 in [11]; -0.0348 in experiment [12]; -0.514 in [13]; 1.02 in experiment [15]; 1.08 in experiment [16]; 0.472 in [17]. Besides, the composite z-score in experiment [18] was 1; in experiment [19], 0.388; in [20], -0.296. For the same compound, the z-score is 0.382 (inactive) in [2]; -0.692 (inactive) in experiment [3]; 0.0635 (inactive) in experiment [4]; 0.618 (inactive) in experiment [6]; 0.386 (inactive) in experiment [14].
As for `COC(=O)[C@@H]1CCCN1C(=O)[C@@H](C)CO`, the composite z-score in [1] is 0.177; in experiment [5], 0.93; in experiment [7] it was -0.152; in [8], 0.415; in experiment [9], 0.753; in [10], 0.0055. In addition, the composite z-score in [11] was 0.42; in [12] it was -0.0908; in experiment [13], -0.445; in experiment [15], 0.601; in experiment [16], 1.24; in [17], 0.524. The composite z-score in [18] was 0.592; in [19] it was 0.547; in experiment [20], -0.198. In addition, the z-score was -1.12 (inactive) in experiment [2]; -0.988 (inactive) in experiment [3]; 0.258 (inactive) in experiment [4]; -0.197 (inactive) in [6]; -0.74 (inactive) in experiment [14].
For `C=CCOC(=O)[C@H]1[C@@H]2C(=O)O[C@@H](c3ccccc3)[C@@H](c3ccccc3)N2[C@@H](c2ccc(OCCOC(=O)[C@H]3C[C@H]4C(=O)N5CCC[C@H]5C(=O)N4[C@H]3c3cccc(OCCO)c3)cc2)[C@]12C(=O)Nc1ccc(I)cc12`, the composite z-score in [1] was 1.53; in [5], 3.41; in [7] it was 1.35; in [8] it was 1.49; in experiment [9], 1.12; in [10], 0.938. In addition, the composite z-score in [11] came to 2.03; in [12], 2.12; in [13], 1.36; in experiment [15], 1.4; in experiment [16] it was 1.37; in [17], 1.02. For the same compound, the composite z-score in experiment [18] came to 1.41; in experiment [19], 1.22; in experiment [20] it was 1.47. In addition, the z-score in experiment [2] was -0.104 (inactive); in experiment [3], -0.77 (inactive); in [4] it was 0.289 (inactive); in experiment [6] it was -0.301 (inactive); in [14], 1.1 (inactive).
Take `CS(=O)(=O)CCOC(=O)C1=CC(CCCO)=CC(c2cccs2)N(Cc2cccc(OC(F)(F)F)c2)C=C1C(=O)OCCS(C)(=O)=O` (stereo not given): the composite z-score worked out at 1.57 in experiment [1]; 2.17 in experiment [5]; 0.0651 in [7]; 0.025 in experiment [8]; 0.993 in experiment [9]; 0.0269 in [10]. The composite z-score was 0.811 in experiment [11]; 0.674 in experiment [12]; 0.742 in experiment [13]; 0.739 in experiment [15]; 0.873 in [16]; -0.37 in [17]. For the same compound, the composite z-score in experiment [18] was 0.14; in [19], -0.06; in [20], 0.915. Also, the z-score in experiment [2] was -0.522 (inactive); in experiment [3], -2.82 (inactive); in [4], -1.34 (inactive); in experiment [6], -0.0221 (inactive); in experiment [14] it was 0.538 (inactive).
As for `CC(CCC(=O)OC[C@H]1O[C@H](C#Cc2ccccc2)C=C[C@@H]1Oc1ccc(C)cc1)=NOC[C@@H](O)COCc1ccco1`, the composite z-score in experiment [1] is -0.25; in experiment [5] it was -0.486; in experiment [7] it was -0.356; in experiment [8], -3.08; in experiment [9] it was -1.76; in [10] it was -0.428. Besides, the composite z-score in [11] was 1.33; in [12], -0.627; in [13], -0.044; in experiment [15], -3.07; in experiment [16], -1.25; in experiment [17], -3.58. The composite z-score in [18] is -3.18; in experiment [19], -2.09; in [20] it was -2.69. The z-score in experiment [2] is 0.594 (inactive); in experiment [3], 0.134 (inactive); in [4], 0.108 (inactive); in experiment [6], 0.147 (inactive); in [14], -0.0928 (inactive).
